Some test systems named below: SR leukemia; RPMI-8226 leukemia; OVCAR-8 ovarian; OVCAR-5 ovarian; OVCAR-4 ovarian; SK-OV-3 ovarian; IGROV1 ovarian; OVCAR-3 ovarian; HS 578T breast; NCI/ADR-RES ovarian.
Common to all, as to assay: NCI-60 one-dose screen, 48 h (100 = growth as untreated, 0 = no growth, -100 = all killed)
What all share (settings): 10 µM unless noted

About 83,000 compounds went through this panel and 20% of them were active in at least one assay; those are over-represented in the sample as a whole.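 Method: cells in 96-well plates; compound added at one concentration; 48 h incubation; percent growth measured; values under 10 scored active.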 Unmarked numbers belong to inactive results. Activity calls are given as the source filed them.

With `Cc1[nH]c(C(=O)Nc2ccc(C(=O)NCC3CCNCC3)cc2OC(C)C)c(Cl)c1Cl`, the growth with SR leukemia is -0.735% (active); in the assay on RPMI-8226 leukemia, 42.3%; with OVCAR-8 ovarian, 86.6%; with OVCAR-5 ovarian it was 84.9%; with OVCAR-4 ovarian, 89.5%; in the assay on SK-OV-3 ovarian, 97.3%. Further, the growth is 54.4% in the assay with IGROV1 ovarian, 85.6% in the assay with OVCAR-3 ovarian, 69.1% in the assay on HS 578T breast and 100% in the assay on NCI/ADR-RES ovarian.
With `COc1ccc2[nH]cc(-c3nc(N)nnc3-c3cn(C)c4ccc(Br)cc34)c2c1`, the growth in the assay on SR leukemia is 9.35% (active); in the assay with RPMI-8226 leukemia, 6.31% (active); in the assay on OVCAR-8 ovarian, 42.8%; in the assay on OVCAR-5 ovarian, 56.5%; in the assay with OVCAR-4 ovarian, 63.6%; in the assay on SK-OV-3 ovarian, 44%. Besides, the growth in the assay on IGROV1 ovarian was 38.9%; in the assay with OVCAR-3 ovarian it was -8.84% (active); with HS 578T breast, 16.9%; in the assay on NCI/ADR-RES ovarian it was 64.3%.
Regarding `COc1ccc(NC2=C(Br)C(=O)C(C)=C(C)C2=O)cc1OC`, the growth was 71.2% in the assay on SR leukemia; 70.8% with RPMI-8226 leukemia; 96% in the assay with OVCAR-8 ovarian; 121% with OVCAR-5 ovarian; 14.1% with OVCAR-4 ovarian; 83.8% in the assay on SK-OV-3 ovarian. For the same molecule, the growth in the assay with IGROV1 ovarian was 86%; with OVCAR-3 ovarian, 107%; in the assay with HS 578T breast, 97.6%; in the assay on NCI/ADR-RES ovarian, 97.3%.
`O=C(Nc1ccc(Cl)c(C(F)(F)F)c1)Nc1ccc2c(ccn2C(=O)c2cccc(F)c2)c1`: the growth in the assay on SR leukemia is 27.5%; in the assay with RPMI-8226 leukemia it was -6.63% (active); with OVCAR-8 ovarian, 34.1%; in the assay on OVCAR-5 ovarian, 67.3%; in the assay on OVCAR-4 ovarian it was 7.18% (active); in the assay on SK-OV-3 ovarian it was 99.1%. In addition, the growth in the assay with IGROV1 ovarian is 25%; with OVCAR-3 ovarian, 9.54% (active); with HS 578T breast it was 52.4%; with NCI/ADR-RES ovarian it was 30.8%.
In the case of `Cn1c(SCC(=O)c2ccco2)nc2ccccc2c1=O`, the growth in the assay with SR leukemia was 91.5%; in the assay with RPMI-8226 leukemia it was 93.4%; in the assay on OVCAR-8 ovarian, 101%; in the assay with OVCAR-5 ovarian, 111%; in the assay with OVCAR-4 ovarian, 95.5%; in the assay with SK-OV-3 ovarian, 107%. The growth in the assay with IGROV1 ovarian was 86.1%; in the assay with OVCAR-3 ovarian it was 107%; in the assay with HS 578T breast, 104%; with NCI/ADR-RES ovarian, 105%.
`COc1cc2oc(-c3cccc(NC(=O)[C@@H](N)C(C)C)c3)cc(=O)c2c(OC)c1OC`: the growth was 76.9% in the assay on SR leukemia; 88.2% with RPMI-8226 leukemia; 99% in the assay with OVCAR-8 ovarian; 103% in the assay with OVCAR-5 ovarian; 107% with OVCAR-4 ovarian; 104% in the assay with SK-OV-3 ovarian. In addition, the growth in the assay on IGROV1 ovarian is 103%; with OVCAR-3 ovarian, 108%; in the assay with HS 578T breast, 112%; in the assay with NCI/ADR-RES ovarian, 107%.
As to `COc1ccc(C(C)=C(c2ccc(OCCN(C)C)cc2)c2ccc(OCCN(C)C)cc2)cc1`, the growth with SR leukemia was -46.5% (active); in the assay with RPMI-8226 leukemia, -48.5% (active); with OVCAR-8 ovarian it was -2.55% (active); with OVCAR-5 ovarian, -5.23% (active); in the assay with OVCAR-4 ovarian it was -35.4% (active); in the assay with SK-OV-3 ovarian, -5.19% (active). The growth was -24.6% (active) with IGROV1 ovarian, -46.2% (active) in the assay on OVCAR-3 ovarian, -46.7% (active) in the assay with HS 578T breast and 0.85% (active) with NCI/ADR-RES ovarian.
Turning to `CN1CCN(c2ccc(Nc3nc(NCCNC(=O)c4ccccc4)c4sccc4n3)cc2)CC1`, the growth is 5.68% (active) in the assay with SR leukemia; 33.4% with RPMI-8226 leukemia; 62.4% in the assay with OVCAR-8 ovarian; 84.1% with OVCAR-5 ovarian; 55.4% in the assay on OVCAR-4 ovarian; 123% with SK-OV-3 ovarian. The growth in the assay on IGROV1 ovarian is 87.9%; in the assay with OVCAR-3 ovarian it was 76.9%; with HS 578T breast, 81%; in the assay with NCI/ADR-RES ovarian, 91.7%.
Take `C#CCOc1cccc(-c2nc(N)nc(Nc3ccccc3SSc3ccccc3Nc3nc(N)nc(-c4cccc(OCC#C)c4)n3)n2)c1`: the growth with SR leukemia is -16.2% (active); in the assay on RPMI-8226 leukemia it was 22%; in the assay with OVCAR-8 ovarian, 16.7%; in the assay on OVCAR-5 ovarian, 45%; with OVCAR-4 ovarian it was 80.9%; with SK-OV-3 ovarian it was 91.5%. Moreover, the growth is -5.3% (active) in the assay on IGROV1 ovarian, 79.7% with OVCAR-3 ovarian, 51.9% in the assay with HS 578T breast and 5.66% (active) with NCI/ADR-RES ovarian.
Take `NCCNC(=O)c1cccc(COc2ccccc2NC(=O)c2cc(Br)c(Br)[nH]2)c1`: the growth was 8.3% (active) with SR leukemia; 86.8% in the assay with RPMI-8226 leukemia; 64.6% in the assay with OVCAR-8 ovarian; 101% in the assay on OVCAR-5 ovarian; 103% in the assay with OVCAR-4 ovarian; 136% in the assay on SK-OV-3 ovarian. Besides, the growth in the assay on IGROV1 ovarian is 88%; with OVCAR-3 ovarian it was 103%; in the assay on HS 578T breast, 100%; with NCI/ADR-RES ovarian it was 96.7%.
As for `CCOC(=O)c1c(NC(=O)c2cccc(C(F)(F)F)c2)sc2c1CCC(=O)C2`, the growth with SR leukemia was 8.07% (active); in the assay on RPMI-8226 leukemia, 7.65% (active); with OVCAR-8 ovarian, 19.7%; in the assay with OVCAR-5 ovarian it was 40.4%; in the assay on OVCAR-4 ovarian, 0.236% (active); with SK-OV-3 ovarian, 82.4%. In addition, the growth is 18.4% in the assay on IGROV1 ovarian, 25.8% in the assay with OVCAR-3 ovarian, 36.5% in the assay on HS 578T breast and 12.5% in the assay with NCI/ADR-RES ovarian.

The values above are taken from PubChem BioAssay (NCI).
